Bioassay records from PubChem.
Sampled rows, rich in hits. Any-hit rate of the full collection: about 2.1%.
IDE cell activ: activators of human insulin-degrading enzyme in cells; P14735; HEK cells, FAbeta-B cleavage, fluorescence polarization; 0% vehicle, 100% cell-free pure enzyme wells; activation, % at 5.96 µM; 340,000 compounds, 0.073% hits; AID 493087;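 active = activation above the mean of all tested compounds plus 3 SD, set per screening campaign, cut at about 17% in these data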
HDAC3 inh: inhibitors of human histone deacetylase 3 | AID 2718 | 320,000 compounds, 0.15% hits | inhibition, % at 8.3 µM | recombinant HDAC3, fluorogenic peptide/trypsin coupled, fluorescence | O15379; in the data active = inhibition above about 26%, passing the limit was not always enough; inconclusive = no clear call, values can overlap the other calls
Target sequence (O15379 whole entry, looked up): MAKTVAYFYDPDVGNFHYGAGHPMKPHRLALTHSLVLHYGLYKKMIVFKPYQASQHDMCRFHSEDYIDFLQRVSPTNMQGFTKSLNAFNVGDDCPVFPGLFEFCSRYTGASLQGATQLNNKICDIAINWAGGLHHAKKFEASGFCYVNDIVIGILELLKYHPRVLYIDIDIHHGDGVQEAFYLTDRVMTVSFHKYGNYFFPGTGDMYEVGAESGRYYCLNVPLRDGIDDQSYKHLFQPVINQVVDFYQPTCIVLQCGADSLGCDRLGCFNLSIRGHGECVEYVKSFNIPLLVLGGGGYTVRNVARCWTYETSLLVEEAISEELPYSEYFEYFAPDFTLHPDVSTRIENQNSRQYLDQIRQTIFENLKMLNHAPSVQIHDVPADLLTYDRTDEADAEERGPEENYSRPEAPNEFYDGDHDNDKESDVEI
LANA-H2B inh: blocks KSHV LANA binding to histone H2A/H2B; Q9QR71; cell-free LANA-H2A/H2B peptide, fluorescence polarization; inhibition, % (test concentration not listed); 320,000 compounds, 0.6% hits; AID 2629; in the data active = inhibition mostly above about 10%, no sharp cut-off; inactive = mostly below about 6.7%
SUMO Mot1 rescue: inhibitors of SUMOylation pathway: yeast Mot1-301 growth rescue; S. cerevisiae Mot1-301 growth rescue, ATP luminescence, 38.5C; percent above DMSO median, 100 means doubled; growth rescue, % at 18.8 µM; 320,000 compounds, 1% hits; AID 2716;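 active = every valid replicate shows activation above 250% relative to neutral control wells; inactive = the rest, any valid replicate at or below 250%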
IDE inh: inhibitors of human insulin-degrading enzyme in cells; P14735; HEK cells, FAbetaB cleavage, fluorescence polarization; inhibition, % at 5.59 µM; 320,000 compounds, 0.41% hits; AID 434962;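 active = percent inhibition above the average of all tested compounds plus 3 SD, set per screening campaign, cut at about 16% in these data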;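 also: IDE supplied by intact live HEK cells; FP after avidin binding of uncleaved biotin substrate so inhibition keeps polarization high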
Numbers stand for hits; – = inactive; ? = inconclusive; · = no result shown; + = active, no number; ! = a repeat was not active.

SMILES	IDE cell activ	HDAC3 inh	LANA-H2B inh	SUMO Mot1 rescue	IDE inh
Cc1ccc(C(C)C)c(OCC(=O)Nc2ccc(N3CCN(S(C)(=O)=O)CC3)cc2)c1	–	–	50.0	–	–
CCCCCCC(=O)N(O)C1CC(=O)N(c2ccc(Br)cc2)C1=O (stereo not given)	–	80	–	338	–
CCCCCCC(=O)N(O)C1CC(=O)N(c2ccc(F)cc2)C1=O (stereo not given)	–	79	–	–	–
COc1ccccc1OCC(=O)NC1CCCc2ccccc21 (stereo not given)	–	–	–	–	–
Cc1cc(SCc2ccccc2C)nc(=O)[nH]1	–	–	–	–	–
O=C(c1cccc([N+](=O)[O-])c1)c1ccc2c(c1)OCCOCCOCCOCCO2	·	–	13.2	–	–
O=C(CN1C(=O)C2CCCN2C(=O)c2ccccc21)Nc1ccccc1-n1cccc1 (stereo not given)	·	–	30	–	–
Cc1cccc(-n2c(Cc3ccccc3)n[nH]c2=S)c1	–	–	–	–	–
Cc1ccccc1C(=O)N1CCC(C(=O)NC(C)c2ccc(-n3ccnc3)cc2)CC1 (stereo not given)	–	–	–	–	–
O=C1CC(/C=C/c2ccc(Cl)cc2)=Nc2ccccc2N1	–	–	–	568	–
CCOc1cc(/C=C2\N=C(SC(C)C(N)=O)N(c3ccc(OC(F)F)cc3)C2=O)ccc1O (stereo not given)	–	–	–	–	108
CCCN1CCN(CC(=O)Nc2nc3ccccc3s2)CC1	–	–	–	–	·
O=C(Nc1ccnn1C1CCN(Cc2ccc(CO)o2)CC1)c1ccc2c(c1)OCO2	–	–	–	–	–
CCCC(=O)O[C@]1(C(=O)COC(C)=O)CC[C@H]2[C@@H]3C[C@H](F)C4=CC(=O)C=C[C@]4(C)[C@@]3(F)[C@@H](O)C[C@@]21C	–	–	22!	–	–
Cc1ccc(C(=O)NCC(=O)N2CCN(c3cccc(Cl)c3)CC2)s1	–	–	–	–	–
COc1ccc(CC(=O)OCC(=O)NC2CC2)cc1	–	–	–	–	–
Cc1cn([C@H]2C[C@H](N=[N+]=[N-])[C@@H](CO)O2)c(=O)[nH]c1=O	–	–	15.1!	–	–
O=C(/C=C/c1ccc([N+](=O)[O-])cc1)Nc1ncc([N+](=O)[O-])s1	–	·	·	·	·
COc1ccc(NC(=O)c2cc(F)cc(F)c2)cc1S(=O)(=O)N1CCCCC1	–	–	18	–	–
Cn1c(=O)[nH]c(=O)c2c1nc(Br)n2Cc1cccc(Br)c1	–	–	–	–	–
Cc1ccc(C2=N/C(=C\c3ccc(F)cc3)C(=O)N2)cc1	–	–	–	–	–
Cc1cc(S(=O)(=O)N2CCCCC2CCNC(=O)C(=O)NCc2cccnc2)ccc1F (stereo not given)	–	·	–	–	–
NNC(=O)CSc1cccc2cccnc12	–	–	–	–	–
CCOc1ccc(-c2nc(N)ncc2Oc2ccccc2Br)c(O)c1	–	–	–	–	–
O=C(Nc1ncccc1O)c1ccc(OCC2CCCO2)cc1 (stereo not given)	–	68	–	–	–
SMILES	IDE cell activ	HDAC3 inh	LANA-H2B inh	SUMO Mot1 rescue	IDE inh
Cc1cc(S(=O)(=O)N2CCCC2)ccc1OCC(=O)Nc1ccccc1	–	–	–	–	–
Cc1ccc(NC(=O)C2CC(=O)n3c(nc4ccccc43)N2)cc1C (stereo not given)	–	–	16	–	–
CNCCCN1c2ccccc2CCc2ccccc21	–	–	9.8	–	–
CCc1ccc(-c2nc(SCC(=O)c3c(N)n(C4CC4)c(=O)[nH]c3=O)n[nH]2)cc1	–	–	–	–	–
Cc1cc(=O)oc2c3c(cc(OCC(=O)N4CCC[C@H]4C(=O)O)c12)OC(C)(C)CC3	–	–	–	–	–
Cc1csc(=O)n1CC(=O)Nc1nc2ccccc2s1	–	–	–	321	–
CN(C)c1ccc(/C=N/NC(=O)CNC(=O)c2ccc3c(c2)OCCO3)cc1	–	–	24.7	–	–
CC1(C)CC(=O)/C(=N/Nc2ccc(Cl)cc2)CO1	–	–	–	275	–
C#CCOCCOCCOCCNc1nc(N2CCN(C(=O)CCCCCCCCCCNC(=O)[C@H](CCCN=C(N)N)n3cc(C[C@@H](C)CC)nn3)CC2)nc(N2CCN(C(=O)CCCCCCCCCCNC(=O)[C@@H]([C@H](C)CC)n3cc(CCCCCN)nn3)CC2)n1	·	33	–	–	–
O=S(=O)(c1cccc(Br)c1)N1CCN(c2ccnc3cc(Cl)ccc23)CC1	–	–	–	–	–
NC(=O)c1sc(=S)n2c1[nH]c(=O)c1sccc12	–	–	–	730	–
CCCCCCCCOC(=O)c1c(CSC(=N)N)n(C)c2cc(Br)c(OC(C)=O)cc12	·	33	–	–	–
COc1ccc(C2(C)NC(=O)N(CC(=O)NCc3ccccc3)C2=O)cc1OC (stereo not given)	–	–	25	–	–
CC1(C)NC(=O)N(CC(=O)OCC(=O)Nc2c(Br)cc([N+](=O)[O-])cc2Br)C1=O	–	·	·	·	·
COc1cccc(NC(=O)c2cccnn2)c1	–	–	–	–	–
O=C1CSC(=S)N1/N=C/c1cc(Br)c(O)c(Br)c1	–	–	–	–	132.6
O=C(CCS(=O)(=O)c1ccccc1)NCc1ccccc1	–	–	37.3	–	–
C[C@H](NC(=O)Cc1cccc2ccccc12)C(=O)NCc1ccccc1	–	–	16.4	–	–
Cc1ccc(/C=C2\SC(=S)N(C3CCS(=O)(=O)C3)C2=O)o1 (stereo not given)	–	–	–	–	–
CCO[C@@H]1OC(C(=O)O)=C[C@H](c2ccc(Br)cc2)[C@H]1CCCO	–	40.5	–	–	–
COCCOC(=O)c1ccc(NC(=O)COc2ccc([N+](=O)[O-])cc2)cc1	–	–	–	–	–
CCOc1ccc(NC(=O)CSc2nnc(C3CC3)n2C)cc1S(=O)(=O)N1CCCCC1	–	–	–	–	–
COc1ccc(CCNC(=O)C2CCC(=O)N2S(=O)(=O)c2ccc(C)cc2)cc1 (stereo not given)	–	–	–	–	–
O=C(CSCc1cc(=O)[nH][nH]1)Nc1ccc(F)cc1	–	–	18	–	–
Cc1cccc(CSCc2ccc(C(=O)NCC3CCCO3)o2)c1 (stereo not given)	–	–	–	315	–
CCCCCCCCn1cc(C(C)=O)c(=O)[nH]c1=O	–	–	–	–	–
CC(=O)OC[C@]12CC[C@H]3[C@@](C)(CC[C@H]4C(C)(C)CCC[C@]34C)[C@@H]1C[C@@H](C1=CC(=O)O[C@@H]1OC(C)=O)O2	·	–	–	–	–
CCOc1ccccc1NC(=O)COC(=O)c1ccc2ccccc2n1	–	–	111	–	–
COc1cc(/C=C/[N+](=O)[O-])ccc1OC(=O)/C=C/c1ccc(F)cc1	–	–	–	–	–
